Inconclusive results are not listed. A call without a number means that no potency is given here. Calls of active or inactive are those of the source. The call rests on the fitted dose curve; in most records, active means well fitted curve in the direction sought with a large enough effect; inconclusive means small, poorly fitted or top-dose-only effect, or another doubt; inactive means no such curve, though single readings can be large; an effect the other way counts as inactive or inconclusive.
Tests used:
[1] = MultiTox-Fluor Cytotoxicity Assay - LYMP1-002 - Live Cells (AID 955); further: potency means the concentration at half of the fitted maximal effect
In short: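 LYMP1-002 lymphoblastoid cells; 2500 cells/well; 16 hr compound exposure, 37 C; MultiTox-Fluor reagent 60 min RT; live-cell fluorescence Ex/Em=405/510; qHTS concentration-response, Hill-equation AC50; tetraoctylammonium bromide positive control.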

[2] = MultiTox-Fluor Cytotoxicity Assay - LYMP1-003 - Dead Cells (AID 961); further: nearly all actives have a fitted effect of over 70% in size; further: potency means the concentration at half of the fitted maximal effect
In short: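 LYMP1-003 human lymphoblastoid cells (2500/well) exposed to compound 16 h at 37 C in complete medium; dead-cell protease read with bis-AAF-R110 fluorescence (Ex/Em 485/520) after 60 min at room temperature. Normalized to DMSO and 15 uM tetraoctylammonium bromide; AC50 from Hill fit.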

[3] = MultiTox-Fluor Cytotoxicity Assay - LYMP1-003 - Live Cells (AID 962); further: potency means the concentration at half of the fitted maximal effect
In short: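 Readout: live-cell fluorescence (Ex/Em=405/510) from GF-AFC cleavage after 60 min MultiTox-Fluor reagent at room temperature. Lymphoblastoid LYMP1-003 cells, 16 hr compound treatment, 37 C. Concentration-response fitted to standard Hill equation for AC50.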

[4] = Cell Viability - LYMP1-003 - Assay at 24 hr (AID 963)
In short: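 CellTiter-Glo luminescence (intracellular ATP) read after 24 hr, 37 C compound exposure of 2500 LYMP1-003 human lymphoblastoid cells/well in complete medium; qHTS concentration series; AC50 via standard Hill equation.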

[5] = Cell Viability - LYMP2-003 (AID 965);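 further: cells exposed to compounds for 24 h before reading; nearly all actives have a fitted effect of over 50% in size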
In short: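 qHTS, human lymphoblastoid line, 2500 cells/well, complete medium. 24 h drug, 37 C. ATP-based luminescent readout; Hill-fit AC50.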

[6] = Cell Viability - LYMP2-011 (AID 969); further: nearly all actives have a fitted effect of over 60% in size; further: potency means the concentration at half of the fitted maximal effect
In short: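 Luminescent ATP read-out (CellTiter-Glo, 30 min RT) after 24 hr compound exposure at 37 C in human lymphoblastoid cells, 2500 cells/well. Decreasing ATP indicates cytotoxicity; AC50 from standard Hill fit.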

[7] = Cell Viability - LYMP2-015 (AID 971); further: nearly all actives have a fitted effect of over 55% in size; further: potency means the concentration at half of the fitted maximal effect
In short: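 qHTS cytotoxicity: 2500 cells/well, 5 hr 37 C, compound 24 hr 37 C, CellTiter-Glo 30 min RT, luminescence. Loss of ATP = toxicity; AC50 via standard Hill fit.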

[8] = target: Alpha-galactosidase (Coffea arabica) (UniProt Q42656); assay: Counterscreen for Glucocerebrosidase Inhibitors: qHTS Assay for Coffee Bean alpha-Galactosidase at pH 4.5 (AID 957); further: series mostly up to about 77 µM
Sequence of Alpha-galactosidase (Coffea arabica) (Q42656 whole entry, looked up): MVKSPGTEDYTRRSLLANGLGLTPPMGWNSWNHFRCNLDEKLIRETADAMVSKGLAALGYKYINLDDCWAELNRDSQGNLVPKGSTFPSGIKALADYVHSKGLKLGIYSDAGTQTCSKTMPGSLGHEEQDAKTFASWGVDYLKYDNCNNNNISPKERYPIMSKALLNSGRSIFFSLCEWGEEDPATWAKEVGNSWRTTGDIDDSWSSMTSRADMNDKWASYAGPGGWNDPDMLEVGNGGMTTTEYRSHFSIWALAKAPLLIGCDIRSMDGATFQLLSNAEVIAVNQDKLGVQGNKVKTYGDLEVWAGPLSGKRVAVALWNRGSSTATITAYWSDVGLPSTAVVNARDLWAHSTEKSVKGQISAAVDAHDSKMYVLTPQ
In short: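 Fluorogenic read-out: 4-methylumbelliferone at Ex 365/Em 440 nm after NaOH/glycine stop (pH 10). Enzyme 2 nM, 4-MU-alpha-galactoside 80 uM, citrate buffer pH 4.5, 20 min RT; normalized to no-enzyme and enzyme controls.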

[9] = MultiTox-Fluor Cytotoxicity Assay - LYMP1-002 - Dead Cells (AID 960); further: nearly all actives have a fitted effect of over 60% in size; further: potency means the concentration at half of the fitted maximal effect
In short: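 Readout: fluorescence at 485/520 from cell-impermeant bis-AAF-R110 cleaved by proteases leaking from damaged cells. LYMP1-002 lymphoblastoid line, 16 hr compound treatment at 37 C, concentration-response in qHTS format; Hill-equation AC50 values.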

[10] = Cell Viability - LYMP1-003 - Assay at 40 hr (AID 964); further: nearly all actives have a fitted effect of over 60% in size; further: potency means the concentration at half of the fitted maximal effect
In short: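 LYMP1-003 lymphoblastoid cells, 2500/well; 5 hr preincubation, 40 hr compound exposure, 37 C; CellTiter-Glo 30 min RT; luminescence; Hill-fit AC50. Positive control tetraoctylammonium bromide.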

[11] = Cell Viability - LYMP2-004 (AID 966); further: nearly all actives have a fitted effect of over 65% in size
In short: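 Luminescent ATP read-out (CellTiter-Glo, 30 min RT) after 24 hr compound exposure at 37 C; 2500 lymphoblastoid cells/well, complete medium. Decrease in ATP = cytotoxicity; AC50 from standard Hill model.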

[12] = Cell Viability - LYMP2-005 (AID 967); further: potency means the concentration at half of the fitted maximal effect
In short: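 Luciferase-based ATP quantitation served as the viability measure in human lymphoblastoid LYMP2-005 cells exposed to test compounds for 24 h at 37 C in complete culture medium. Potency (AC50) was obtained by fitting concentration-response curves with the Hill equation.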

[13] = Cell Viability - LYMP2-009 (AID 968); further: nearly all actives have a fitted effect of over 55% in size; further: potency means the concentration at half of the fitted maximal effect
[14] = Cell Viability - LYMP2-013 (AID 970); further: nearly all actives have a fitted effect of over 55% in size; further: potency means the concentration at half of the fitted maximal effect
In short: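 CellTiter-Glo luminescence (cellular ATP) read after 30 min at RT. Cells: human lymphoblastoid line, 2500/well, 24 hr compound exposure at 37 C. Tetraoctylammonium bromide positive control; AC50 via standard Hill fit of qHTS titrations.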

[15] = Cell Viability - LYMP2-017 (AID 972); further: nearly all actives have a fitted effect of over 55% in size; further: potency means the concentration at half of the fitted maximal effect
In short: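 Luminescent ATP read-out (CellTiter-Glo, 30 min RT) reports viable cell number. Cells: human lymphoblastoid line, 2500 per well, 5 hr preincubation, 24 hr compound exposure at 37 C. AC50 is derived from qHTS concentration-response data using the standard Hill model.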

[16] = Cell Viability - LYMP2-019 (AID 973); further: nearly all actives have a fitted effect of over 55% in size; further: potency means the concentration at half of the fitted maximal effect
In short: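 qHTS, 1536-well; 2500 cells/well; 5 hr pre-incubation, 24 hr compound exposure, 37 C; CellTiter-Glo added, 30 min RT; luminescence read; AC50 via standard Hill equation.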

[17] = Cell Viability - LYMP2-021 (AID 974); further: potency means the concentration at half of the fitted maximal effect
In short: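 ATP luminescence (CellTiter-Glo, 30 min RT) after 24 h compound exposure at 37 C; 2500 human lymphoblastoid cells/well, 5 h settle beforehand. Cytotoxicity = concentration-dependent ATP drop, AC50 by Hill fit.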

[18] = Cell Viability - LYMP2-023 (AID 975); further: nearly all actives have a fitted effect of over 55% in size; further: potency means the concentration at half of the fitted maximal effect
In short: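 CellTiter-Glo luminescence after 30 min at room temperature; decrease in intracellular ATP reflects toxicity. Cells: human lymphoblastoid line, 2500/well, 24 hr compound exposure at 37 C. AC50 fitted to standard Hill equation from concentration-response.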

[19] = Cell Viability - LYMP2-025 (AID 976); further: potency means the concentration at half of the fitted maximal effect
In short: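 CellTiter-Glo luminescence (cellular ATP) after 24 h compound exposure at 37 C; LYMP2-025 human lymphoblastoid cells, 2500/well, complete medium. Tetraoctylammonium bromide positive control. AC50 by Hill equation fit of qHTS concentration-response.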

[20] = target: Pyruvate kinase (Leishmania mexicana) (UniProt Q27686); assay: qHTS Validation Assay for Activators of Leishmania Mexicana Pyruvate Kinase (AID 959); conditions: purified L. mexicana pyruvate kinase, enzyme activity
Sequence of Pyruvate kinase (Leishmania mexicana) (Q27686 2-499 E452W): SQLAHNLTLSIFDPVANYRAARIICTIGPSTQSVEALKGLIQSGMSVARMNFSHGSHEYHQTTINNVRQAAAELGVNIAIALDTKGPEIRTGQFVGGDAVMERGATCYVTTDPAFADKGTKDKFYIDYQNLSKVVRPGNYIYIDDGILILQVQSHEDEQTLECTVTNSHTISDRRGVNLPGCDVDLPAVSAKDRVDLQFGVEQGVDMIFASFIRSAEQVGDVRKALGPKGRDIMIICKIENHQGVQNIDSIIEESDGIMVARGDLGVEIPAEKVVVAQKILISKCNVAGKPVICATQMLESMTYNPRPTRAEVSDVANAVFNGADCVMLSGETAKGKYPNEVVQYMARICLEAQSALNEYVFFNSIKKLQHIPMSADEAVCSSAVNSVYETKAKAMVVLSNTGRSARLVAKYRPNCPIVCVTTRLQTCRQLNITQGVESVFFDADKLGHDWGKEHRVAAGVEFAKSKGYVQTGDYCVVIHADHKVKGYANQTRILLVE
In short: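 The enzyme is a highly purified E451W mutant of LmPYK used at 0.2 nM. It converts 0.5 mM PEP and 0.1 mM ADP over 1 h at room temperature; product ATP is quantified by luciferase luminescence relative to DMSO controls.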

Clc1ccc(COC(Cn2ccnc2)c2ccc(Cl)cc2Cl)cc1 (stereo not drawn)
Potency [1]: inactive | Potency [2]: 63.1 µM (active) | Potency [3]: inactive | outcome [4]: inactive | Potency [5]: inactive | Potency [6]: 79.4 µM (active) | Potency [7]: inactive

CN(Cc1cnc2nc(N)nc(N)c2n1)c1ccc(C(=O)N[C@@H](CCC(=O)O)C(=O)O)cc1
outcome [8]: inactive

CN1CCN(CCCN2c3ccccc3Sc3ccc(Cl)cc32)CC1
outcome [8]: inactive

Oc1ccc(Cl)cc1Cc1ccccc1
Potency [1]: inactive | Potency [9]: inactive | Potency [2]: inactive | Potency [3]: inactive | outcome [4]: inactive | Potency [10]: inactive | Potency [5]: inactive | Potency [11]: inactive | Potency [12]: inactive | Potency [13]: inactive | Potency [6]: inactive | Potency [14]: inactive | Potency [7]: inactive | Potency [15]: inactive | Potency [16]: inactive | Potency [17]: inactive | Potency [18]: inactive | Potency [19]: inactive

CC(=O)Oc1ccccc1C(=O)Nc1ncc([N+](=O)[O-])s1
Potency [1]: 25.1 µM (active) | Potency [9]: 25.1 µM (active) | Potency [2]: 39.8 µM (active) | Potency [3]: 39.8 µM (active) | Potency [10]: 12.6 µM (active) | Potency [12]: 31.6 µM (active) | Potency [6]: 50.1 µM (active) | Potency [14]: 39.8 µM (active) | Potency [16]: 31.6 µM (active) | Potency [17]: 39.8 µM (active) | Potency [19]: 31.6 µM (active)

CNCC(O)c1ccc(O)cc1 (stereo not drawn)
Potency [1]: inactive | outcome [8]: inactive | Potency [2]: inactive | Potency [3]: inactive | outcome [4]: inactive | Potency [10]: inactive | Potency [5]: inactive | Potency [11]: inactive | Potency [12]: inactive | Potency [13]: inactive | Potency [6]: inactive | Potency [14]: inactive | Potency [7]: inactive | Potency [15]: inactive | Potency [16]: inactive | Potency [17]: inactive | Potency [18]: inactive | Potency [19]: inactive

CN1CCN(CCCN2c3ccccc3Sc3ccc(C(F)(F)F)cc32)CC1
outcome [8]: inactive

CCOC(=O)N1CCC(=C2c3ccc(Cl)cc3CCc3cccnc32)CC1
outcome [8]: inactive

O=c1[nH]c2ccccc2n1C1CCN(CCCC(c2ccc(F)cc2)c2ccc(F)cc2)CC1
outcome [8]: inactive

CC(=O)Nc1nnc(S(N)(=O)=O)s1
outcome [8]: inactive

Oc1ccccc1-c1ccccc1
Potency [1]: inactive | Potency [9]: inactive | Potency [2]: inactive | Potency [3]: inactive | outcome [4]: inactive | Potency [10]: inactive | Potency [5]: inactive | Potency [11]: inactive | Potency [12]: inactive | Potency [13]: inactive | Potency [6]: inactive | Potency [14]: inactive | Potency [7]: inactive | Potency [15]: inactive | Potency [16]: inactive | Potency [17]: inactive | Potency [18]: inactive | Potency [19]: inactive

COc1ccccc1N1CCNCC1
outcome [8]: inactive

CCCC(C)(COC(N)=O)COC(=O)NC(C)C (stereo not drawn)
Potency [1]: inactive | outcome [8]: inactive | Potency [9]: inactive | Potency [2]: inactive | Potency [3]: inactive | outcome [4]: inactive | Potency [10]: inactive | Potency [5]: inactive | Potency [11]: inactive | Potency [12]: inactive | Potency [13]: inactive | Potency [6]: inactive | Potency [14]: inactive | Potency [7]: inactive | Potency [15]: inactive | Potency [16]: inactive | Potency [17]: inactive | Potency [18]: inactive | Potency [19]: inactive

CC1=NS(=O)(=O)c2cc(Cl)ccc2N1
outcome [8]: inactive

CN1C[C@H](CNC(=O)OCc2ccccc2)C[C@@H]2c3cccc4c3c(cn4C)C[C@H]21
Potency [20]: 12.6 µM (active)

C[C@]12C/C(=C/O)C(=O)C[C@@H]1CC[C@@H]1[C@@H]2CC[C@@]2(C)[C@H]1CC[C@]2(C)O
Potency [3]: inactive | outcome [4]: inactive | Potency [12]: inactive | Potency [17]: 63.1 µM (active) | Potency [19]: inactive

CC(COc1ccccc1)N(CCCl)Cc1ccccc1 (stereo not drawn)
Potency [13]: 39.8 µM (active) | Potency [6]: 50.1 µM (active) | Potency [14]: 39.8 µM (active) | Potency [7]: 39.8 µM (active) | Potency [15]: 39.8 µM (active) | Potency [17]: 50.1 µM (active) | Potency [18]: 50.1 µM (active)

CN(C)CCC=C1c2ccccc2CCc2ccccc21
Potency [7]: 31.6 µM (active)
